Data on five molecules can be found in PubChem BioAssay (EPA / NIEHS).

The structures appear in SMILES notation. Where “and” joins values, the source holds several entries; their conditions need not be identical. Equal values may be shown once. More than one record can exist for a structure, and the calls need not agree. Calls of active or inactive are those of the source. Rule for the calls: active = hit-call score of the fitted dose curve at least 0.9, where 1 is the maximum; inactive = score below 0.9.

Read-out in assay [1]: Collagen I, COL1A1 (gene 1277)
Nature of the assay: BSK_hDFCGF_CollagenI: BioMAP Diversity Plus: hDFCGF Assay for Collagen I Biomarker Activity (AID 2284250). As to conditions: primary human foreskin fibroblasts. In short, it runs like this: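 Human skin primary fibroblasts dosed with test chemical, harvested at 24 h, Collagen I quantified by ELISA; parallel SRB staining (0.1% SRB after 10% TCA fixation, 560 nm) tracked cytotoxicity.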

Read-out in assay [2]: Interferon-inducible T-cell alpha chemoattractant (ITAC), CXCL11 (gene 6373)
Description: BSK_hDFCGF_ITAC: BioMAP Diversity Plus: hDFCGF Assay for Interferon-inducible T-cell alpha chemoattractant (ITAC) Biomarker Activity (AID 2284251). As to conditions: primary human foreskin fibroblasts. The procedure, abridged:
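Fibroblasts (human foreskin, primary) are treated with chemical, cultured 24 h, then assayed for I-TAC by ELISA. Overt toxicity is checked in parallel cultures by sulforhodamine B staining of total protein at the same time point.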

Read-out in assay [3]: Plasminogen activator inhibitor-1 (PAI1), SERPINE1 (gene 5054)
Nature of the assay: BSK_KF3CT_PAI1: BioMAP Diversity Plus: KF3CT Assay for Plasminogen activator inhibitor-1 (PAI1) Biomarker Activity (AID 2284252). As to conditions: primary human keratinocytes with fibroblasts. The procedure, abridged:
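ELISA read-out of PAI-1 taken 24 h after chemical treatment of a human skin primary co-culture of keratinocytes and foreskin fibroblasts. Increases over DMSO-treated wells defined activity.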

Read-out in assay [4]: Monocyte Chemoattractant Protein-1 (MCP1), CCL2 (gene 6347)
Nature of the assay: BSK_IMphg_MCP1: BioMAP Diversity Plus: IMphg Assay for Monocyte Chemoattractant Protein-1 (MCP1) Biomarker Activity (AID 2284253). As to conditions: primary human endothelial cells with macrophages. The procedure, abridged: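 Human venular endothelial cells co-cultured with macrophages; MCP-1 measured by ELISA 24 hours post-dose and fitted against DMSO. Cytotoxicity monitored by SRB total-protein staining in parallel cultures.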

Read-out in assay [5]: Interleukin-8 (IL8), CXCL8 (gene 3576)
Description: BSK_KF3CT_IL8: BioMAP Diversity Plus: KF3CT Assay for Interleukin-8 (IL8) Biomarker Activity (AID 2284254). As to conditions: primary human keratinocytes with fibroblasts. The procedure, abridged:
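Chemicals were added to co-cultured human keratinocytes and foreskin fibroblasts, incubated 24 h, then IL-8 was quantified by ELISA. Cytotoxicity was tracked by sulforhodamine B total-protein staining in parallel cultures.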

Read-out in assay [6]: Macrophage Inflammatory Protein-1 Alpha (MIP1a), CCL3 (gene 6348)
Description: BSK_IMphg_MIP1a: BioMAP Diversity Plus: IMphg Assay for Macrophage Inflammatory Protein-1 Alpha (MIP1a) Biomarker Activity (AID 2284255). As to conditions: primary human endothelial cells with macrophages. The procedure, abridged: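 Co-culture of human venular endothelial cells and macrophages exposed to compounds for 24 h; MIP-1a measured by ELISA relative to DMSO. Cytotoxicity assessed in parallel cultures by sulforhodamine B total-protein staining at 560 nm.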

Read-out in assay [7]: Plasminogen activator inhibitor-1 (PAI1), SERPINE1 (gene 5054)
Description: BSK_MyoF_PAI1: BioMAP Diversity Plus: MyoF Assay for Plasminogen activator inhibitor-1 (PAI1) Biomarker Activity (AID 2284256).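 Note: PAI-1 protein level measured by ELISA in fibroblast cultures; PAI-1 read 24 h after compound addition.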 As to conditions: primary human lung fibroblasts. The procedure, abridged: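 Primary human lung fibroblasts are dosed and incubated 24 h. PAI-1 is then measured by ELISA, while parallel cultures undergo SRB staining for overt cytotoxicity. Increases over DMSO define activity.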

Read-out in assay [8]: CD69, CD69 (gene 969)
Nature of the assay: BSK_IMphg_CD69: BioMAP Diversity Plus: IMphg Assay for CD69 Biomarker Activity (AID 2284257). As to conditions: primary human endothelial cells with macrophages. The procedure, abridged: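 Human venular endothelial cells co-cultured with macrophages; CD69 quantified by ELISA 24 h after compound addition. Activity fitted in the positive direction relative to DMSO baseline; cytotoxicity tracked in parallel cultures via SRB total-protein staining.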

Read-out in assay [9]: Eotaxin 3, CCL26 (gene 10344)
Description: BSK_BF4T_Eotaxin3: BioMAP Diversity Plus: BF4T Assay for Eotaxin 3 Biomarker Activity (AID 2284258). As to conditions: primary human bronchial epithelial cells with fibroblasts. In short, it runs like this: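 Co-culture of human bronchial epithelial cells and dermal fibroblasts, exposed to chemicals for 24 h versus DMSO. Eotaxin-3 quantified by ELISA; cytotoxicity checked in parallel cultures by sulforhodamine B total-protein staining.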

Read-out in assay [10]: Monocyte Chemoattractant Protein-1 (MCP1), CCL2 (gene 6347)
Nature of the assay: BSK_BF4T_MCP1: BioMAP Diversity Plus: BF4T Assay for Monocyte Chemoattractant Protein-1 (MCP1) Biomarker Activity (AID 2284259). As to conditions: primary human bronchial epithelial cells with fibroblasts. In short, it runs like this:
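Co-culture of bronchial epithelial cells and dermal fibroblasts dosed with chemical; MCP-1 measured by ELISA 24 h later. Activity fitted in positive direction versus DMSO; cytotoxicity checked by SRB staining in parallel cultures.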

Read-out in assay [11]: Intercellular Adhesion Molecule 1 (ICAM1), ICAM1 (gene 3383)
Description: BSK_BF4T_ICAM1: BioMAP Diversity Plus: BF4T Assay for Intercellular Adhesion Molecule 1 (ICAM1) Biomarker Activity (AID 2284260). As to conditions: primary human bronchial epithelial cells with fibroblasts. In short, it runs like this: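 Co-culture of human bronchial epithelial cells and dermal fibroblasts exposed 24 h to chemical; cell-surface ICAM-1 quantified by ELISA. Parallel SRB total-protein staining assessed cytotoxicity; activity fitted relative to DMSO.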

Read-out in assay [12]: Interleukin-8 (IL8), CXCL8 (gene 3576)
Nature of the assay: BSK_MyoF_IL8: BioMAP Diversity Plus: MyoF Assay for Interleukin-8 (IL8) Biomarker Activity (AID 2284261). As to conditions: primary human lung fibroblasts. In short, it runs like this:
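IL-8 levels were measured by ELISA in human lung fibroblasts harvested 24 h after compound addition. Responses were analysed as gain of signal over the DMSO baseline.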

Read-out in assay [13]: CD90, THY1 (gene 7070)
Description: BSK_BF4T_CD90: BioMAP Diversity Plus: BF4T Assay for CD90 Biomarker Activity (AID 2284262). As to conditions: primary human bronchial epithelial cells with fibroblasts. The procedure, abridged:
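Co-culture of human bronchial epithelial cells and dermal fibroblasts, 24 h compound exposure. Cell-surface CD90 measured by ELISA relative to DMSO; parallel SRB total-protein staining for cytotoxicity.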

Read-out in assay [14]: Interleukin-8 (IL8), CXCL8 (gene 3576)
Nature of the assay: BSK_BF4T_IL8: BioMAP Diversity Plus: BF4T Assay for Interleukin-8 (IL8) Biomarker Activity (AID 2284263). As to conditions: primary human bronchial epithelial cells with fibroblasts. The procedure, abridged: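 Human bronchial epithelial cells with dermal fibroblasts co-culture; IL-8 measured by ELISA 24 hours after dosing, fitted vs DMSO. Cytotoxicity tracked in parallel cultures by SRB total-protein staining.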

Read-out in assay [15]: Interleukin-1 alpha (IL1a), IL1A (gene 3552)
Description: BSK_BF4T_IL1a: BioMAP Diversity Plus: BF4T Assay for Interleukin-1 alpha (IL1a) Biomarker Activity (AID 2284264). As to conditions: primary human bronchial epithelial cells with fibroblasts. In short, it runs like this:
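Human bronchial epithelial cells co-cultured with dermal fibroblasts, dosed and read at 24 h. Secreted/surface IL-1α quantified by ELISA; gain-of-signal fitted relative to DMSO baseline. Parallel SRB total-protein staining tracked cytotoxicity.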

Read-out in assay [16]: Decorin, DCN (gene 1634)
Description: BSK_MyoF_Decorin: BioMAP Diversity Plus: MyoF Assay for Decorin Biomarker Activity (AID 2284265). As to conditions: primary human lung fibroblasts. In short, it runs like this: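 Compound is added to lung fibroblast cultures; cells incubate 24 h; decorin is then measured by ELISA; the response is analysed upward against DMSO controls.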

Read-out in assay [17]: KRT18 (gene 3875)
Nature of the assay: BSK_BF4T_Keratin818: BioMAP Diversity Plus: BF4T Assay for Keratin 818 Biomarker Activity (AID 2284266). As to conditions: primary human bronchial epithelial cells with fibroblasts. In short, it runs like this: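 Co-culture of human bronchial epithelial cells and dermal fibroblasts, chemical exposure 24 h. Keratin 8/18 measured by ELISA; positive-direction fit vs DMSO. SRB total protein run in parallel cultures for cytotoxicity.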

A short description of assay [18]: BSK_MyoF_SRB: Viability Assessment in the BioMAP Diversity Plus: MyoF Assay (AID 2284267).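 Note: total protein by SRB absorbance in parallel cultures as cytotoxicity measure.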 As to conditions: primary human lung fibroblasts. In short, it runs like this:
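Read-out is SRB absorbance at 560 nm, reflecting total protein in parallel lung fibroblast cultures harvested 24 h after compound addition. Cells were TCA-fixed (10%) and stained with 0.1% SRB; activity is referenced to DMSO.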

Read-out in assay [19]: Matrix Metallopeptidase 1 (MMP1), MMP1 (gene 4312)
Description: BSK_MyoF_MMP1: BioMAP Diversity Plus: MyoF Assay for Matrix Metallopeptidase 1 (MMP1) Biomarker Activity (AID 2284268). As to conditions: primary human lung fibroblasts. The procedure, abridged:
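Lung fibroblast cultures were dosed with test chemicals and, after 24 h, MMP1 levels were measured by ELISA; responses were referenced to DMSO and analysed for increases.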

Read-out in assay [20]: TIMP metallopeptidase inhibitor 1 (TIMP1), TIMP1 (gene 7076)
Nature of the assay: BSK_MyoF_TIMP1: BioMAP Diversity Plus: MyoF Assay for TIMP metallopeptidase inhibitor 1 (TIMP1) Biomarker Activity (AID 2284269). As to conditions: primary human lung fibroblasts. The procedure, abridged:
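ELISA read-out of TIMP-1 from primary human lung fibroblast cultures 24 h after compound dosing; gain of signal relative to DMSO vehicle baseline defines activity.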

As for `OCC(F)(F)C(F)(F)C(F)(F)C(F)(F)C(F)(F)C(F)(F)C(F)(F)C(F)(F)CO`, the outcome in assay [1], in assay [7], in assay [12], in assay [13], in assay [14] and in [15] was inactive. Moreover, the result in assay [16], in assay [17], in assay [18], in [19] and in [20] was inactive. Moreover, the AC50 (as a rule, the concentration at which the activity in the assay is half-maximal) was 44.9 µM (active) and 43 µM (active) in assay [2]; 54.3 µM (active) and 48.3 µM (active) in assay [3]; 50.4 µM (active) and 51.3 µM (active) in assay [4]; 47.4 µM (active) and 50.4 µM (active) in assay [5]; 50 µM (active) and 51.6 µM (active) in assay [6]; 54.4 µM (active) and 42.6 µM (active) in [8]. The half-maximal activity concentration (AC50) was 15.3 µM (active) and 16.6 µM (active) in [9]; 16.7 µM (active) and 9.07 µM (active) in assay [10]; 16.4 µM (active) and 12.2 µM (active) in assay [11]; 47.2 µM (active) in assay [18]; 49.5 µM (active) in assay [19].

For the molecule `O=C(O)C(F)(F)C(F)(F)C(F)(F)C(=O)O`, the result in assay [1], in assay [3], in [4], in assay [5], in assay [6] and in [7] was inactive. In addition, the result in [8], in [9], in [10], in assay [11], in assay [12] and in assay [13] was inactive. In addition, the result in [14], in assay [15], in assay [16], in [17], in assay [18] and in assay [19] was inactive. Moreover, in assay [20], the result was inactive.

For `OCC(O)CC(F)(F)C(F)(F)C(F)(F)C(F)(F)F` (configuration not stated), the outcome in assay [1], in [2], in assay [3], in assay [4], in assay [5] and in assay [6] was inactive. Besides, the outcome in assay [7], in assay [8], in assay [9], in [10], in [11] and in assay [12] was inactive. Also, the result in [13], in [14], in assay [15], in [16], in [17] and in [18] was inactive. For the same molecule, the outcome in [19] and in assay [20] was inactive. Also, the AC50 is 263 nM (active) in [10] and 0.22 µM (active) in assay [14].

In the case of `NCC(F)(F)C(F)(F)C(F)(F)C(F)(F)C(F)(F)C(F)(F)F`, the outcome in [1], in assay [3], in assay [4], in assay [5], in assay [6] and in assay [7] was inactive. The outcome in [8], in [9], in [10], in [11], in assay [12] and in assay [13] was inactive. Besides, the outcome in assay [14], in assay [15], in assay [16], in assay [17], in assay [18] and in assay [19] was inactive. Also, the result in assay [20] was inactive.

As for `C=CC(=O)OCC(F)(F)C(F)(F)C(F)(F)C(F)(F)C(F)(F)C(F)(F)C(F)(F)C(F)F`, the result in [1], in assay [3], in [4], in assay [5], in [6] and in [7] was inactive. In addition, the result in assay [8], in assay [9], in assay [10], in [11], in [12] and in assay [13] was inactive. The outcome in assay [14], in assay [15], in assay [16], in [17], in [18] and in assay [20] was inactive. Also, the AC50 was 10.3 µM (active) in assay [16]; 39.7 µM (active) and 30 µM (active) in assay [19].
